Laboratory results from PubChem BioAssay (NCATS).
Several values for one entry are separate records, joined by “and”; a condition that tells them apart may be missing. Equal values may be shown once. Results filed as inconclusive are left out. Activity calls are given as the source filed them. Calls follow the shape of the dose curve; as a rule, active = well fitted inhibition curve with a large enough effect; inconclusive = small, poorly fitted or top-dose-only effect; inactive = flat fitted curve, though single readings scatter.

System: KB-3-1
Experiment: Cytotoxic Profiling of Annotated Libraries Using Quantitative High-Throughput Screening (AID 1296008); also: nearly all actives have a fitted effect of over 60% in size
Conditions: Five cell lines viability, CellTiter-Glo ATP luminescence, 48-72 h; max response: hits give low values
Outline: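 Cells exposed to compounds for 48 or 72 hr at 37 degrees Celsius. Viability read as ATP-coupled luminescence with CellTiter-Glo after 10 min at room temperature.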
% is scaled to controls: 0 for no effect and ±100 for the full control effect; potency is read from the fitted curve at half-maximal effect.

SMILES | Potency | max response
CCN(CC)c1ccc(C(=C2C=CC(=[N+](CC)CC)C=C2)c2ccccc2)cc1 | 1.3 µM (active) | –
CCCCCCCCCCCCCCCC(=O)OC/C=C(C)/C=C/C=C(C)/C=C/C1=C(C)CCCC1(C)C | – | -13.6% (inactive)
CC1(C)S[C@@H]2[C@H](NC(=O)[C@H](N)c3ccccc3)C(=O)N2[C@H]1C(=O)OCOC(=O)[C@@H]1N2C(=O)C[C@H]2S(=O)(=O)C1(C)C | – | -17% (inactive)
NCCC(=O)[N-][C@@H](Cc1cnc[nH]1)C(=O)O.[Zn] | – | -13.6% (inactive)
CC1(C)C2CC[C@]3(C)[C@H](C(=O)C=C4[C@@H]5C[C@@](C)(C(=O)O)CC[C@]5(C)CC[C@]43C)[C@@]2(C)CC[C@@H]1O[C@H]1O[C@H](C(=O)O)[C@@H](O)[C@H](O)[C@H]1O[C@@H]1O[C@H](C(=O)O)[C@@H](O)[C@H](O)[C@H]1O (stereo partly specified) | – | -22.6% (inactive)
COc1cc2c(c(OC)c1OC)-c1c(cc3c(c1OC)OCO3)C[C@@H](C)[C@](C)(O)C2 | – | 21.3% (inactive) and -4.33% (inactive)
CC(CN1c2ccccc2Sc2ccc(S(=O)(=O)N(C)C)cc21)N(C)C (stereo unspecified) | – | -2.65% (inactive)
CCCCOC(=O)C(=O)Nc1cccc(-c2nn[nH]n2)c1 | – | -17% (inactive)
Cc1ccc(-c2c(C(=O)CCl)n(CCCO)c3ncnc(N)c23)cc1 | – | -3.1% (inactive)
O=C(Cn1cnnn1)N[C@@H]1C(=O)N2C(C(=O)O)=C(CSc3nncs3)CS[C@H]12 | – | -22.7% (inactive) and -13.7% (inactive)
CCC(=O)Oc1ccc2c(c1)CC[C@@H]1[C@@H]2CC[C@]2(C)[C@@H](OC(=O)CC)CC[C@@H]12 | – | -26.3% (inactive)
